The results in this text go back to ChEMBL document CHEMBL4513216, “Probing the Open Global Health Chemical Diversity Library for Multistage-Active Starting Points for Next-Generation Antimalarials” (ACS Infect Dis, 2020).

Each structure is given as a SMILES string. In all, about 69,000 compounds went through this assay and about 8,600 (12%) showed an effect of 50% or more. The full list was thinned out, with strong results kept by preference.

The subject of the experiment is Plasmodium berghei. The experiment can be described thus: Screen against P. berghei liver stage (PbLuc), transformed with Luciferase, at 10uM. Type of experiment: functional, HepG2. Particulars: tested at 10 uM.
For `Cc1cc(N2CCCN(c3ccnc(C)c3)CC2)ccn1`, the INHIBITION is on record as 11.9%.

As to `CCc1nnc2n1CCN(C(=O)CN(C)C1CC1)C2`, the INHIBITION was 51.1%.

In the case of `CN1CCN(S(=O)(=O)c2cccc(F)c2)c2ccccc21`, the INHIBITION is given as 46.6%.

With `COCCN1CCC(CN(CC2CCCO2)C(=O)Cc2cccs2)CC1` (stereo unspecified), the INHIBITION was 4.35%.

`O=c1[nH]c(CN2CCCC(Cn3cncn3)C2)nc2ccccc12` (stereo unspecified): the INHIBITION came out at 21.01%.

Take `NC(=O)N1CC[C@H](O)[C@@H]1Cc1cccnc1`: the INHIBITION is 38.1%.

As for `Cc1ccc(-c2ncc(C(=O)N3CCC[C@H](N)C3)c(O)n2)cc1`, the INHIBITION was 42.2%.

`Cc1cccc(NC(=O)C2CCc3ccccc3N2)c1` (stereo unspecified): the INHIBITION came out at -71.7%.

`CC(C)c1nnc2n1CCN(Cc1ncc(-c3ccccc3)o1)C2`: the INHIBITION is recorded as 38.85%.

As to `COc1ccc(NC(=O)Cn2cc(-c3ccccc3)ncc2=O)cn1`, the INHIBITION is on record as 44.9%.

Take `COc1ncc(C2(O)CCN(Cc3cccs3)CC2)c(OC)n1`: the INHIBITION is 8.48%.

`Cc1nccc(C(=O)N2CCCN(Cc3nccn3C(C)C)CC2)n1`: the INHIBITION is on record as 29.3%.

Regarding `N#Cc1c2n(c3c(N)ncnc13)CCCCC2`, the INHIBITION stood at 44.4%.

Take `CC(=O)N1[C@H](CN(C)C)C[C@@H]2CN(C(=O)c3cccc(F)c3)CC[C@@H]21`: the INHIBITION is given as 29.9%.

For `CCc1nc2n(n1)CC(Nc1cc(C)nc3ncnn13)CC2` (stereo unspecified), the INHIBITION was determined as 3.95%.

`CCS(=O)(=O)N1CCOC2(COCCN(C(C)=O)C2)C1` (stereo unspecified): the INHIBITION came to 18.7%.

In the case of `O=C(CN1C=Nc2ccccc2S1(=O)=O)NCCCc1ccccc1`, the INHIBITION is 55.2%.

With `c1cncc(OC[C@]23COC[C@H]2CN(C2CCC2)C3)c1`, the INHIBITION turned out to be 20.6%.

In the case of `O=C(NCC1(O)CCc2ccccc2C1)c1cccs1` (stereo unspecified), the INHIBITION is 36.3%.

For the compound `Cc1csc(NC(=O)C(C)Oc2ccc3c(c2)OCO3)n1` (stereo unspecified), the INHIBITION is given as 16.2%.

On to `Cc1ccc(-c2cc(C(=O)NCCN3CCCS3(=O)=O)[nH]n2)o1`, for which the INHIBITION is -7.25%.

Turning to `CC(=O)N1CCC(C(=O)NC(C)c2cccc(OC(F)F)c2)CC1` (stereo unspecified), the INHIBITION is 58.3%.

Turning to `O=C(NC[C@H]1OC[C@@H](NC2COC2)[C@@H]1O)c1ccccc1`, the INHIBITION was found to be 5.58%.

For the compound `CNCc1cn(C2CCN(CCC(C)c3ccccc3)CC2)nn1` (stereo unspecified), the INHIBITION is recorded as 3.06%.

Turning to `COCCNC(=O)Cn1cc(OCc2ccc(F)cc2)c(=O)cc1CO`, the INHIBITION was found to be 26.9%.

With `OC(c1ccccc1)C1CCN(Cc2csc(-c3ncccn3)n2)CC1` (stereo unspecified), the INHIBITION amounted to 59.8%.

Consider `Cc1ccc(S(N)(=O)=O)cc1C(=O)NC1CCN(C2CC2)CC1`, for which the INHIBITION was -10.9%.

For `c1cnc(N2CCO[C@H]3CN(Cc4ccsc4)C[C@H]32)nc1`, the INHIBITION is listed as 42.7%.

For `Cn1cccc1C(=O)N1CCO[C@@H]2CN(Cc3nccs3)C[C@@H]2C1`, the INHIBITION is reported as -28.5%.

As for `CNC(=O)CC1CC2(CCNCC2)c2cc(F)ccc21` (stereo unspecified), the INHIBITION is given as 44.8%.

In the case of `Cc1cnn(Cc2cc(F)ccc2F)c1NC(=O)C1COCCO1` (stereo unspecified), the INHIBITION is 2.01%.

As to `CC(=O)Nc1ccc(SCC(O)COCc2ccc3c(c2)OCO3)cc1` (stereo unspecified), the INHIBITION is 25.8%.

With `Cc1nc(C)n(CC2CCCN2Cc2cn3cc(Cl)ccc3n2)n1` (stereo unspecified), the INHIBITION is given as 15.3%.

For `Cc1cc(Cc2ccc(F)cc2)cc(C2CCCNC2)n1` (stereo unspecified), the INHIBITION worked out at 32.3%.

As to `Cn1ncc2c(=O)[nH]c(CN3CCCC3Cc3ccc(F)cc3)nc21` (stereo unspecified), the INHIBITION worked out at -5.07%.

`COC(=O)C(NC(=O)C1CC1)c1cc(F)ccc1F` (stereo unspecified): the INHIBITION is 29.4%.

As for `COc1ccccc1OC1CCN(C(=O)CCCN2CCOCC2)CC1`, the INHIBITION was 23.8%.

Consider `COc1ccnc(N2CCN(Cc3ncc(C(C)(C)C)o3)CC2)n1`, for which the INHIBITION is reported as 9.76%.

For the compound `Cc1ccc(C(=O)NCCCn2cncn2)c(=O)[nH]1`, the INHIBITION turned out to be 4.41%.

For `O=C(c1cccnc1)N1CCCC(c2ncncc2-c2ccncc2)C1` (stereo unspecified), the INHIBITION is listed as 44.8%.

Take `Cc1nnc(SCC(=O)NCc2ccc3c(c2)CCC(=O)N3)n1C`: the INHIBITION worked out at 58.2%.

With `Cc1ccoc1C(=O)N1C[C@@H](OCC2CCOCC2)[C@H]2OCCC[C@H]21`, the INHIBITION is recorded as 57.1%.

Regarding `c1ccc2c3c([nH]c2c1)C(c1nn[nH]n1)CCC3` (stereo unspecified), the INHIBITION was 26.4%.

Take `CCc1c(C)[nH]c(C(C)(N)CC)nc1=O` (stereo unspecified): the INHIBITION is 29.7%.

Turning to `COCCn1ccnc1CN(Cc1ccccn1)CC(C)C`, the INHIBITION was 44%.

Consider `O=S(=O)(c1ccc2c(c1)OCCO2)N1CCC(OCc2ccccn2)C1` (stereo unspecified), for which the INHIBITION came to -35.2%.

For `OCCN1CCC2(CC1)CC(NCc1ccccn1)c1ccccc1O2` (stereo unspecified), the INHIBITION was 33%.

With `c1cncc(-c2ccc3c(c2)C2(CC3)CCN(c3nncs3)CC2)c1`, the INHIBITION was determined as 76.8%.

`O=C(C1CCCCC1)N1C[C@@H]2CCN(c3cnccn3)C[C@@H]2C1`: the INHIBITION was -15.9%.

As for `COc1ccc(-c2ccnc(N)c2)c(OC)c1`, the INHIBITION is -10.5%.

Turning to `O=C(O)c1nnn(-c2ccccc2F)c1-c1ccncc1`, the INHIBITION is listed as 50.7%.

As to `Cc1c(C(C)NC(=O)C2CCCC2)cnn1C` (stereo unspecified), the INHIBITION is -8.87%.

Regarding `CCNc1ccnc(N2Cc3cnn(Cc4ccc(F)cc4)c3C2)n1`, the INHIBITION was 78.4%.

For the compound `N#Cc1nccnc1N1CCC(Cc2ccccc2)C1` (stereo unspecified), the INHIBITION is recorded as 0.672%.

In the case of `CC(C)(C)C(=O)N1C[C@H](c2ccsc2)[C@H]2CN(Cc3cccs3)CC[C@H]21`, the INHIBITION came to 54.6%.

Turning to `Cc1nn(CCc2nnc(NCC(C)C)s2)c(C)c1Br`, the INHIBITION came out at 7.38%.
